Test results reported in PubChem BioAssay (NCATS).
Several values for one entry are separate records, joined by “and”; a condition that tells them apart may be missing. Identical values can stand only once. Records with an inconclusive call do not appear. Activity calls are given as the source filed them. Unless noted, the call rests on the fitted dose curve; in most records, active means well fitted curve in the direction sought with a large enough effect; inconclusive means small, poorly fitted or top-dose-only effect, or another doubt; inactive means no such curve, though single readings can be large; an effect the other way counts as inactive or inconclusive.

Experiments:
[1] = HTS Assay for Allosteric Antagonists of the Human D2 Dopamine Receptor: Hit Validation in HTRF (AID 624455);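 further: stable D1 dopamine receptor cell line scored for blocking the D1 response; on the % scale 0 is the no-effect control and ±100 the full control effect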
In short: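 Hits were examined in an HTRF assay using cells stably expressing the D1 dopamine receptor, scoring inhibition of the D1-mediated response. The preceding primary screen tracked calcium flux after an EC80 dopamine addition in force-coupled, inducible Hek293 Trex D2 cells.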

[2] = biological target: Arylsulfatase A (Homo sapiens) (UniProt P15289); test: qHTS screen for enhancers of Arylsulfatase A (ASA1): LOPAC Validation Assay (AID 720538)
Arylsulfatase A (Homo sapiens), sequence (P15289 whole entry, looked up): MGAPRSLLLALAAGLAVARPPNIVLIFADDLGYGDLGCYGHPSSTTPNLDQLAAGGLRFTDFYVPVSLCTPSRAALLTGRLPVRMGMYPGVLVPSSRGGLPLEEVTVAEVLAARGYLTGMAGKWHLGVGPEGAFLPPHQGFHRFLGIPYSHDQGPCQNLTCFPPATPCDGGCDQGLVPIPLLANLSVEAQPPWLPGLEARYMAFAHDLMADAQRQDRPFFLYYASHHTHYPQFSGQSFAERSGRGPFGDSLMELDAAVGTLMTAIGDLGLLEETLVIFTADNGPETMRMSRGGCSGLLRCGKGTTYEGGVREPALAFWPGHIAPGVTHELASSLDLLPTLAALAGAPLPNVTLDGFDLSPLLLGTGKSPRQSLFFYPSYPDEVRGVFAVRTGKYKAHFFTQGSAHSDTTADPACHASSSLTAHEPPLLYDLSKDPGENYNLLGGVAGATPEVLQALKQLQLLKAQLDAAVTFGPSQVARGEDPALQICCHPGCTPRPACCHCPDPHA
In short: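 Enhancer assay in patient-derived MLD fibroblasts carrying ASA-I179S: 48 h compound exposure at 37 C, then 14 h room-temperature pNCS turnover (0.5 mM final) in lysis buffer. Read by fluorescence at 525/598 nm after NaOH stop.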

[3] = qHTS for compounds that reverse cellular toxicity of Amyloid beta (A-beta) peptide in yeast: LOPAC Validation Assay (AID 720559);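 further: plate controls were DMSO for no effect and equimolar ferric chloride plus clioquinol rescue for full effect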
In short: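 Rescue of A-beta toxicity was scored as yeast growth by 600 nm absorbance after 48 hr at 30 C with compound. Normalization used DMSO (negative) and equimolar ferric chloride plus clioquinol (positive).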

[4] = qHTS for Activators of Parkin Expression: LOPAC Validation Assay (NLuc Reporter) (AID 720572; further: potency means the concentration at half of the fitted maximal effect;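 on activation: 0% = DMSO and 100% = positive control compound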)
In short: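 Neuronal cells with a Parkin promoter-driven FLuc/NLuc coincidence reporter were treated 24 h at 37 C in 7-point dose response (LOPAC). NLuc luminescence read after FLuc; signals normalized to DMSO and positive control (100%).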

[5] = qHTS assay for environmental chemicals that activate the Aryl hydrocarbon Receptor (AhR) signaling pathway (AID 651777); details: 1A2-DRE human hepatoma cells, luciferase, 24 h; activation: active compounds read high; further: % of control where 0% means no effect; nearly all actives have a fitted effect of over 15% in size
In short: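 Luminescence read-out: One-Glo added for 30 min at RT after 24 hr compound treatment (37 C, 5% CO2) of human hepatoma cells expressing a DRE/CYP1A2 promoter–luciferase reporter; increased signal indicates AhR activation.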

[6] = biological target: Peroxisome proliferator-activated receptor alpha (Homo sapiens) (UniProt Q07869); test: qHTS assay for small molecule agonists of the peroxisome proliferator-activated receptor alpha (PPARalpha) signaling pathway (AID 651778); details: PathHunter PPARalpha complementation, chemiluminescence, 6 h; active compounds read high; further: % of control where 0% means no effect
Peroxisome proliferator-activated receptor alpha (Homo sapiens), sequence (Q07869 whole entry, looked up, the tested form may be a part): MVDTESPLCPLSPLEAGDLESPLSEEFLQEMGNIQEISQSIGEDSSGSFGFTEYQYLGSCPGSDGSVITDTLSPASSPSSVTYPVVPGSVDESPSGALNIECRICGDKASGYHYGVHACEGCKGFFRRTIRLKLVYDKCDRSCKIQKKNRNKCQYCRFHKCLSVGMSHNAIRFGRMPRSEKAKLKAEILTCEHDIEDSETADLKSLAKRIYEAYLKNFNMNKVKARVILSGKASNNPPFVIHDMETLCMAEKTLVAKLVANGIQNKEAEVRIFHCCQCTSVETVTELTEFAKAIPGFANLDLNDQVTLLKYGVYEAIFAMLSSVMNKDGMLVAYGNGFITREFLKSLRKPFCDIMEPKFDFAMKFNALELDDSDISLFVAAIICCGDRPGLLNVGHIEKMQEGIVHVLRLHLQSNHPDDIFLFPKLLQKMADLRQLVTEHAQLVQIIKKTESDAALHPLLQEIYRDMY
In short: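 Enzyme-fragment complementation assay in which ligand-bound PPARalpha translocates and forms an active enzyme that generates chemiluminescence. Cells were plated overnight, exposed to compound for 6 hr at 37 C, and then given detection reagent for 60 min at room temperature.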

[7] = qHTS assay for small molecule agonists of the antioxidant response element (ARE) signaling pathway (AID 651741; active means well fitted activation curve with a large enough effect in the signal ratio; the % refers to the signal ratio; further: potency means the concentration at half of the fitted maximal effect; on activation: % of control where 0% means no effect)
In short: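 HepG2 ARE-bla cells plated at 2,000 cells/well and incubated 5 h at 37 C/5% CO2 received 23 nL compound in DMSO. After 16 h at 37 C, LiveBLAzer B/G FRET substrate was applied for 2 h at room temperature and fluorescence read.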

[8] = qHTS assay for small molecule activators of the p53 signaling pathway (AID 651743; active means well fitted activation curve with a large enough effect in the signal ratio, not every such curve was filed as active; the % refers to the signal ratio; further: potency means the concentration at half of the fitted maximal effect; on activation: series mostly up to about 92 µM; % of control where 0% means no effect); details: HCT-116 p53RE-bla, beta-lactamase FRET ratio, 16 h; activation: active compounds read high
In short: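 HCT-116 p53RE-bla, 4,000 cells/well; 5 h settle; cpd/DMSO 16 h, 37 C; LiveBLAzer B/G 2 h RT; fluorescence intensity.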

[9] = biological target: Nuclear receptor ROR-gamma (Homo sapiens) (UniProt P51449); test: qHTS assay for small molecule antagonists of the retinoid-related orphan receptor gamma (ROR-gamma) signaling pathway (AID 651802); further: series mostly up to about 92 µM; on the % scale 0 is the no-effect control and ±100 the full control effect; nearly all actives have a fitted effect of over 60% in size
Nuclear receptor ROR-gamma (Homo sapiens), sequence (P51449 whole entry, looked up): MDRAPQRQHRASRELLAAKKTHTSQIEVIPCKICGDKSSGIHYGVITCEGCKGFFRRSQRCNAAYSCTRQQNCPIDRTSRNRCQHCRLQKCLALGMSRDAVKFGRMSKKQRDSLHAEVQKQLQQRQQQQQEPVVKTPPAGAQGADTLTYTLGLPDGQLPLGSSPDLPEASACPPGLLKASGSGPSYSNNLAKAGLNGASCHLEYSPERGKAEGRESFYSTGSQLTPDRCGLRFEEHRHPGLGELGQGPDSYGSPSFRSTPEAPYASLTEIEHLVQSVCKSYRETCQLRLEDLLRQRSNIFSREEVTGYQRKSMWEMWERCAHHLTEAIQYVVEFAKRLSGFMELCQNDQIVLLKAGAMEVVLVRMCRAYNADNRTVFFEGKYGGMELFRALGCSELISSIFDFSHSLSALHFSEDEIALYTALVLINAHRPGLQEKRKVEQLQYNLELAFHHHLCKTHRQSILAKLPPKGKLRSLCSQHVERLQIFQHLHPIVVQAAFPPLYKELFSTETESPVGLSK
In short: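 CHO cells carrying TET-inducible ROR-gamma and an ROR response element–luciferase reporter were exposed to compound, then induced with doxycycline. After 16hr at 37C, luminescence was read; lower signal indicates antagonism.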

[10] = qHTS assay for small molecule disruptors of the mitochondrial membrane potential - 1 hr assay (AID 651754; calls by dose curve; further: on the % scale 0 is the no-effect control and ±100 the full control effect; nearly all actives have a fitted effect of over 35% in size)
In short: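 HepG2 cells, attached overnight at 37C, were exposed to compound or DMSO vehicle for 1 hr at 37C, 5% CO2, then stained with Mito-MPS dye for 30 min. Red aggregate versus green monomer fluorescence reports membrane potential.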

[11] = qHTS assay for small molecule disruptors of the mitochondrial membrane potential - 5 hr assay (AID 651755; calls by dose curve; further: on the % scale 0 is the no-effect control and ±100 the full control effect; nearly all actives have a fitted effect of over 40% in size)
In short: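 HepG2 cells (2,000/well), attached overnight, exposed to compound 5 hr at 37C, then Mito-MPS dye 30 min. Fluorescence read for monomers (490/535 nm) and aggregates (540/590 nm).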

[12] = biological target: Tumor necrosis factor (Homo sapiens) (UniProt P01375); test: qHTS assay to identify small molecules that stimulate Tumor Necrosis Factor-alpha (TNF-alpha) secretion (AID 651757; active means well fitted curve in the direction sought with a large enough effect in the signal ratio; the % refers to the signal ratio; further: 0% is about no effect)
Tumor necrosis factor (Homo sapiens), sequence (P01375 whole entry, looked up): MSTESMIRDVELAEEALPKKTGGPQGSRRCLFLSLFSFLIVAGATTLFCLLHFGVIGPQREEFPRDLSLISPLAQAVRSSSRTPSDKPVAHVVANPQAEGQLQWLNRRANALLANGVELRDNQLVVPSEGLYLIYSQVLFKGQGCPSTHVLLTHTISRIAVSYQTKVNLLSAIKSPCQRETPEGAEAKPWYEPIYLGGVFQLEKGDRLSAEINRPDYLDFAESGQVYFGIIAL
In short: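 THP-1 cells were exposed to compounds for 17 hrs at 37 C, after which secreted TNF-alpha was measured by homogeneous HTRF (TR-FRET) using cryptate- and XL665-labeled anti-TNF-alpha antibodies, read after 3 hr at room temperature.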

[13] = qHTS assay to identify small molecules that stimulate interleukin-8 (IL-8) secretion (AID 651758; active means well fitted activation curve with a large enough effect in the signal ratio; the % refers to the signal ratio; further: potency means the concentration at half of the fitted maximal effect; on activation: 0% is about no effect)
In short: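 THP-1 cells (2000/well) exposed to compound 16 h at 37 C; secreted IL-8 then detected by HTRF with cryptate- and XL665-labelled anti-IL-8 antibody pair after 1-3 h at room temperature.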

COCCc1ccc(OCC(O)CNC(C)C)cc1 (stereo not drawn)
inactive: Potency [1]

N[C@@H](COP(=O)(O)O)C(=O)O
inactive: Potency [1] | Potency [2] | outcome [3] | Potency [4]

CCN(CC)CC(=O)Nc1c(C)cccc1C
inactive: Potency [1] | Potency [2] | outcome [3] | Potency [4]

CSc1ccc(C(=O)c2[nH]c(=O)[nH]c2C)cc1
inactive: Potency [1]

COCCCC/C(=N\OCCN)c1ccc(C(F)(F)F)cc1
inactive: Potency [1] | Potency [2] | outcome [3] | Potency [4]

CCCCNc1ccc(C(=O)OCCN(C)C)cc1
inactive: Potency [1] | Potency [2] | outcome [3] | Potency [4]

CC(C)(Oc1ccc(CCNC(=O)c2ccc(Cl)cc2)cc1)C(=O)O
inactive: Potency [1] | activation [5] -0.0115% | max response [6] 9.62% | Potency [2] | Potency [4]

CC1=NS(=O)(=O)c2cc(Cl)ccc2N1
inactive: Potency [1] | Potency [2]

Cc1ccc(S(=O)(=O)NC(=O)NN2CCCCCC2)cc1
inactive: Potency [1] | Potency [7] | activation [5] 10.4% | max response [6] -0.39% | outcome [3] | Potency [4]

Fc1ccc(C(c2ccc(F)cc2)N2CCN(C/C=C/c3ccccc3)CC2)cc1
inactive: Potency [1] | Potency [2]

Cc1cccc(C)c1NC(=O)C(C)N (stereo not drawn)
inactive: Potency [1]

Nc1nc(N)c2nc(-c3ccccc3)c(N)nc2n1
inactive: Potency [1] | activation [5] 13.5% and 13.2% | max response [6] -0.436% and -0.649% | Potency [9] | outcome [3] | Potency [4]
active: Potency [7] 54.5 µM and 33.5 µM | Potency [8] 20 µM

O=C(O)CCCCCCCC(=O)O
inactive: Potency [1] | Potency [7] | activation [8] -3.2% | activation [5] -0.0037% | max response [6] -1.61% | Potency [2] | outcome [3] | Potency [4]

CCC(=O)c1ccc2c(c1)N(CCCN(C)C)c1ccccc1S2
inactive: Potency [1] | Potency [2] | outcome [3] | Potency [4]

CCCCNC(=O)NS(=O)(=O)c1ccc(C)cc1
inactive: Potency [1] | Potency [7] | activation [8] -3.27% and -2.98% | Potency [10] | Potency [11] | outcome [12] | activation [5] 0.474% and 1.06% | max response [6] -9.3% and -3.45% | Potency [9] | Potency [2] | Potency [4]

CN(C)CCOC(=O)COc1ccc(Cl)cc1
inactive: Potency [1] | Potency [2] | outcome [3] | Potency [4]

CCn1nc(C(=O)O)c(=O)c2cc3c(cc21)OCO3
inactive: Potency [1] | Potency [2]

O=c1[nH]c(=O)n([C@H]2C[C@H](O)[C@@H](CO)O2)cc1Br
inactive: Potency [1] | Potency [7] | activation [8] 3.27% | outcome [12] | activation [5] 0.877% | max response [6] -2.48% | outcome [3] | Potency [4]
active: Potency [13] 53.1 µM

COc1cc(Cc2cnc(N)nc2N)cc(OC)c1OC
inactive: Potency [1] | Potency [7] | activation [8] -2.04% | Potency [10] | Potency [11] | outcome [12] | activation [5] -1.14% | max response [6] -3.22% | Potency [2] | outcome [3] | Potency [4]

CN1CCN(C2=Nc3ccccc3Oc3ccc(Cl)cc32)CC1
inactive: Potency [1] | Potency [2] | outcome [3] | Potency [4]

COc1ccc(CN(CCN(C)C)c2ccccn2)cc1
inactive: Potency [1] | Potency [13] | activation [5] 3.63% | max response [6] -5.33% | Potency [9] | Potency [2] | outcome [3] | Potency [4]

COCCOC(=O)C1=C(C)NC(C)=C(C(=O)OC(C)C)C1c1cccc([N+](=O)[O-])c1 (stereo not drawn)
inactive: Potency [1] | Potency [2] | outcome [3]
active: Potency [4] 2.06 µM

Cc1scc2c1N(C(=O)CN1CCN(C)CC1)c1ccccc1NC2=O
inactive: Potency [1] | Potency [2] | outcome [3] | Potency [4]

NC(=O)N1c2ccccc2C=Cc2ccccc21
inactive: Potency [1] | Potency [7] | outcome [12] | activation [5] 0.886% and -3.46% | max response [6] -1.1% and -0.275% | Potency [9] | Potency [2] | outcome [3] | Potency [4]

COC(=O)C1=C(C)NC(C)=C(C(=O)OCCN(C)Cc2ccccc2)C1c1cccc([N+](=O)[O-])c1 (stereo not drawn)
inactive: Potency [1] | Potency [2] | outcome [3]
active: Potency [4] 16.4 µM

C[C@]12CCC(=O)C=C1CC[C@@H]1[C@@H]2C(=O)C[C@@]2(C)[C@H]1CC[C@]2(O)C(=O)CO
inactive: Potency [1] | Potency [7] | activation [8] -9.05% | activation [5] -0.997% | max response [6] -0.227% | outcome [3] | Potency [4]

CCN(CC)CCOCCOC(=O)C1(c2ccccc2)CCCC1
inactive: Potency [1]

CN(C)CC[C@@H](c1ccc(Br)cc1)c1ccccn1
inactive: Potency [1]
